BAZ2B inh – inhibitors of human BAZ2B bromodomain. AID 504333. Potency, µM (titrated, usually from 114 µM), usual class: inhibitors. AlphaScreen BAZ2B-H3K14Ac peptide displacement. Q9UIF8. actives 4.4% (n = 360,000); also: nearly all actives have a fitted effect of over 60% in size
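In this displacement format the biotinylated H3(5-23) peptide acetylated at Lys14 serves as ligand at 50 nM, with BAZ2B at 50 nM in PBS pH 7.4 containing 0.01% Tween-20. Donor and acceptor beads are 10 ug/mL final.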
PI5P4Ka inh – blocks human PI5P4K alpha kinase activity; P48426; PI5P4Kalpha enzyme, ADP-Glo luminescence, 60 min; hits give low values; max response, %; actives 1.2% (n = 330,000); active = max response of -50% or lower; inconclusive = between -30% and -50%; inactive = -30% or higher; also: value at the top dose of about 77 µM
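Compounds were pin-transferred onto PI5P4Kalpha and substrate in HEPES pH 7.4 buffer with EGTA, CHAPS and 5% DMSO. ATP (5 microM final) started the reaction, which ran 60 minutes at room temperature before ADP-Glo detection.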
JMJD2A Tudor inh – inhibitors of human JMJD2A Tudor domain. O75164. AlphaScreen JMJD2A-Tudor / H3K4me3 peptide binding. Potency, µM (highest dose often 114 µM), actives largely listed as inhibitors. actives 4.4% (n = 390,000); also: nearly all actives have a fitted effect of over 50% in size
G9a inh – G9a (human) methyltransferase inhibition | Potency, µM (titrated, usually from 102 µM), most hits filed as inhibitors | Q96KQ7 | G9a H3K9 monomethylation, AlphaScreen, 2 h | actives 8.8% (n = 350,000); also: nearly all actives have a fitted effect of over 75% in size
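AlphaScreen detection with an anti-monomethyl H3K9 antibody quantified product after a 2 h room-temperature reaction containing 500 nM biotinylated H3K9 peptide, 20 µM SAM and 20 nM enzyme, which had been preincubated 15 min with compound.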
HP1b binding inh – blocks HP1-beta chromodomain binding to methylated histone tails; P83916; AlphaScreen HP1-beta / biotin-H3K9me3 peptide binding; Potency, µM (top dose mostly 114 µM), hits mostly inhibitors; actives 0.56% (n = 390,000); AID 540317; also: nearly all actives have a fitted effect of over 70% in size
Target sequence (P83916 whole entry, looked up): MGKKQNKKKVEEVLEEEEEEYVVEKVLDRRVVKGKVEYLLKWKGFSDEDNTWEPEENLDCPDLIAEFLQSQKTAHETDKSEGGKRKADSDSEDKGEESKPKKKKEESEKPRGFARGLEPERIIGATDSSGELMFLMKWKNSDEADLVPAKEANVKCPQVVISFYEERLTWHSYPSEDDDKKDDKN
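HP1-beta protein (50 nM final) preincubated 30 min at room temperature with biotinylated H3(1-18)K9me3 peptide (50 nM) in PBS pH 7.4, 0.01% Tween-20, then compound added for 30 min. AlphaScreen streptavidin donor/nickel chelate acceptor beads (10 ug/mL final), 30 min dark, luminescence read.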
PLK1 PBD block – inhibitors of human PLK1 polo-box domain binding | Potency, µM, hits mostly inhibitors | Plk1 PBD binding of FITC phosphopeptide, fluorescence polarization | P53350 | AID 720504 | actives 2.8% (n = 360,000); also: series mostly up to about 57 µM; nearly all actives have a fitted effect of over 65% in size
Target sequence (P53350 whole entry, looked up, the tested form may be a part): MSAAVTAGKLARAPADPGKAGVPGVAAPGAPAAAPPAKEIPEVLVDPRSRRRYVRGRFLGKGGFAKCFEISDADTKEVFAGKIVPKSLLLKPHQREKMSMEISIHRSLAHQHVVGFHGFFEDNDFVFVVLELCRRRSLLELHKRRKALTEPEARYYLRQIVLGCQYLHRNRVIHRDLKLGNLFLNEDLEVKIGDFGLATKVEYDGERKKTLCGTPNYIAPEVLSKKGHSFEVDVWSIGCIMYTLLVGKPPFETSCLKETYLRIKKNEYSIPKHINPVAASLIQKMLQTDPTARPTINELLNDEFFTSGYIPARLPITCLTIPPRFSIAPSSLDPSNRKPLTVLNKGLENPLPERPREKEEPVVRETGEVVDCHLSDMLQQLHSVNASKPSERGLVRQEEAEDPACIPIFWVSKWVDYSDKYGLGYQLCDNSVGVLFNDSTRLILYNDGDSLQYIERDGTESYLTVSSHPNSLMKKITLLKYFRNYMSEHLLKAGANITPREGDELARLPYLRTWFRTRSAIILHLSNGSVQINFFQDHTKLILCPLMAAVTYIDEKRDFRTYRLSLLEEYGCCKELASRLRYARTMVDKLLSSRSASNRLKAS
Each line names hits and unclear results; the compound was inactive in the other large screens; ! = not active in a repeat. An excerpt weighted towards active compounds, which were near 12% of everything screened. Unless noted, calls follow the shape of the dose curve; as a rule, active = well fitted curve in the direction sought with a large enough effect; inconclusive = small, poorly fitted or top-dose-only effect, or another doubt; inactive = no such curve, though single readings can be large; an effect the other way counts as inactive or inconclusive.

CCOC(=O)C1(C)C=C(Nc2ccc(OC)cc2)C(=O)N1c1ccccc1 (stereo not drawn)	G9a inh inconclusive (no result: PI5P4Ka inh, PLK1 PBD block)
O=C(O)c1ccc(N/N=C/c2c[nH]c3ccccc23)cc1	BAZ2B inh inconclusive, G9a inh inconclusive
O=C(Nc1ccccc1F)C1CCCN(S(=O)(=O)c2ccccc2)C1 (stereo not drawn)	PI5P4Ka inh inconclusive, JMJD2A Tudor inh 13µM, PLK1 PBD block 3.4µM
Cc1ccc(S(=O)(=O)NCc2ccco2)cc1C(N)=O	JMJD2A Tudor inh 25µM, PLK1 PBD block 27µM
CN(C)CCCN(C(=O)c1ccc(S(=O)(=O)N(C)Cc2ccccc2)cc1)c1nc2cc3c(cc2s1)OCO3	BAZ2B inh inconclusive, JMJD2A Tudor inh 50.1µM, G9a inh 50.1µM
CCc1ccc(S(=O)(=O)/N=C2/C=C(Sc3ncn[nH]3)C(=O)c3ccccc32)cc1	BAZ2B inh 44.7µM, PI5P4Ka inh -94.3, JMJD2A Tudor inh 3.98µM, G9a inh 1.41µM, HP1b binding inh inconclusive, PLK1 PBD block 1.5µM
CCOc1ccc(NC(c2ccccc2)P(=O)(OC)OC)cc1 (stereo not drawn)	BAZ2B inh inconclusive
CCCCOc1ccc(C2c3c(oc4ccccc4c3=O)C(=O)N2c2nc(C)c(C(=O)OCC)s2)cc1OC (stereo not drawn)	none (no result: PI5P4Ka inh, PLK1 PBD block)
CN1CCSc2ccc(C(=O)NCc3ccccc3F)cc21	G9a inh 11.2µM
CCOC(=O)C1=C(CN2CCN(c3cccc(OC)c3)CC2)NC(=O)NC1c1ccc(OC)cc1 (stereo not drawn)	BAZ2B inh inconclusive, JMJD2A Tudor inh inconclusive (no result: PI5P4Ka inh, PLK1 PBD block)
CC(C)(C)NC(=O)C(c1ccccc1F)n1c(=O)c(-c2cc3ccccc3[nH]2)nc2ccccc21 (stereo not drawn)	none (no result: BAZ2B inh, JMJD2A Tudor inh, G9a inh, HP1b binding inh)
CC(Oc1cccc(F)c1)C(=O)Nc1ccc(N2CCOCC2)cc1 (stereo not drawn)	G9a inh inconclusive
CCOC(=O)C1C(=O)CC(C)(O)C(C(=O)OCC)C1c1ccccc1 (stereo not drawn)	none
O=C(c1csnn1)N1CCC[C@@]2(CCN(Cc3cc(C(F)(F)F)cc(C(F)(F)F)c3)C2)C1	none (no result: BAZ2B inh, PI5P4Ka inh, JMJD2A Tudor inh, HP1b binding inh, PLK1 PBD block)
COc1ccc(CCC(=O)NCc2ccc3c(c2)CCN3C(=O)c2cccc(C)c2)cc1	none (no result: PI5P4Ka inh, PLK1 PBD block)
C#CCOCCOCCOCCNc1nc(N2CCN(C(=O)[C@H](Cc3ccc(O)cc3)n3cc([C@@H](N)CC(C)C)nn3)CC2)nc(N2CCN(C(=O)[C@H](Cc3ccc(O)cc3)n3cc([C@@H](N)CC(C)C)nn3)CC2)n1	BAZ2B inh 50.1µM (no result: PI5P4Ka inh, JMJD2A Tudor inh, HP1b binding inh, PLK1 PBD block)
O=C(Cc1ccc(Cl)cc1)NCC(c1cccs1)S(=O)(=O)c1ccc(F)cc1 (stereo not drawn)	none (no result: PI5P4Ka inh, PLK1 PBD block)
COc1ccc(/C=C/C(=O)N(CC(C)C)C2CCS(=O)(=O)C2)cc1 (stereo not drawn)	none
COc1ccc2ccccc2c1CN1CCN(Cc2ccccc2)CC1	BAZ2B inh inconclusive, G9a inh inconclusive (no result: PI5P4Ka inh)
CN(C(=O)COC(=O)Cn1c(C(F)(F)F)nc2ccccc21)c1c(N)n(Cc2ccccc2)c(=O)[nH]c1=O	none (no result: G9a inh)
COC(=O)c1c(NC(=O)CCCOc2ccc(C(C)(C)C)cc2)sc2c1C(C(=O)OC)CC2 (stereo not drawn)	BAZ2B inh 28µM, JMJD2A Tudor inh 56µM, G9a inh 1.4µM (no result: PI5P4Ka inh, PLK1 PBD block)
O=C(C(=O)N1CCCCC1)c1c(-c2ccccc2)[nH]c2ccccc12	none
CC(=O)c1cccc(NC(=O)CSc2nc(=O)n(CCN3CCOCC3)c3c2CCCC3)c1	none
COc1ccccc1/C=C/C(=O)Nc1ccc(S(=O)(=O)Nc2cc(C)nc(C)n2)cc1	BAZ2B inh inconclusive, G9a inh 35.5µM
COc1ccc(N2CCN(C(=O)CSc3nnc(-c4cc5ccccc5cc4O)n3C)CC2)cc1	JMJD2A Tudor inh inconclusive (no result: PI5P4Ka inh)
S=c1[nH]nc(-c2ccncc2)n1/N=C/c1cccc2ccccc12	G9a inh 1.1µM (no result: PI5P4Ka inh, JMJD2A Tudor inh, HP1b binding inh, PLK1 PBD block)
N#Cc1c(NC(=O)c2nc3ncccn3n2)sc2c1CCCCC2	none
C=CCc1cccc2cc(C(=O)Nc3ccccc3C(=O)O)c(=O)oc12	BAZ2B inh 50µM, PI5P4Ka inh -61, G9a inh 13µM, PLK1 PBD block 12µM
CCOc1ccc(NC(=S)/C(=C(\[O-])c2ccc(C)c([N+](=O)[O-])c2)[n+]2ccccc2)cc1	BAZ2B inh inconclusive, G9a inh inconclusive
CC(C)(C)c1ccccc1OCC(=O)Nc1ncn[nH]1	BAZ2B inh inconclusive, G9a inh 35.5µM (no result: PI5P4Ka inh)
Cc1cccc(NCc2nnc(-c3ccccc3)o2)c1C	JMJD2A Tudor inh 79µM, PLK1 PBD block inconclusive
Cc1cn([C@H]2C[C@H](O)[C@@H](CNC(=O)c3ccccn3)O2)c(=O)[nH]c1=O	none (no result: BAZ2B inh, JMJD2A Tudor inh, G9a inh, HP1b binding inh)
C[C@H](CO)N1C[C@H](C)[C@@H](CN(C)S(=O)(=O)c2ccccc2)Oc2ccc(NC(=O)NC3CCCCC3)cc2C1=O	none (no result: BAZ2B inh, G9a inh)
C=CCC(=O)NC1CCCc2c1cnn2-c1cc(F)cc(F)c1 (stereo not drawn)	none
O=[N+]([O-])c1ccccc1N=Nc1ccc(O)cc1O	PI5P4Ka inh inconclusive, JMJD2A Tudor inh 56µM, HP1b binding inh inconclusive (no result: BAZ2B inh, G9a inh)
O=S(=O)([O-])CCC[n+]1c(SCCCS(=O)(=O)O)sc2ccc(Cl)cc21	BAZ2B inh inconclusive, JMJD2A Tudor inh 79.4µM, G9a inh 25.1µM, PLK1 PBD block inconclusive
COc1ccc(NC(=O)c2cc(-c3ccco3)on2)cc1OC	G9a inh 50µM
Fc1cc2[nH]c(=S)[nH]c2cc1Cl	G9a inh 6.3µM
CCOC(=O)c1c(N)sc2c1CCSC2	BAZ2B inh inconclusive, G9a inh 50µM
Cc1ccc2c(ccc(=S)n2C)c1	BAZ2B inh inconclusive, G9a inh 39.8µM
N=c1n(CCN2CCCC2)c2ccccc2n1CC(O)c1ccco1 (stereo not drawn)	BAZ2B inh inconclusive, G9a inh inconclusive (no result: PI5P4Ka inh)
Brc1ccc(N=NNc2ccccc2)cc1	BAZ2B inh 40µM (no result: G9a inh)
CCN(CC)CC(=O)Nc1ccc2c(c1)N(C(=O)CN(CC)CC)c1ccccc1CC2	G9a inh 56µM (no result: PI5P4Ka inh)
CCc1n[nH]c(=S)n1/N=C/c1c(O)ccc2ccccc12	JMJD2A Tudor inh 14µM, G9a inh inconclusive
COc1ccc(C2c3c(n(C)c4ccccc34)C(=O)N2CC(=O)Nc2cc(Cl)ccc2C)cc1 (stereo not drawn)	none (no result: PI5P4Ka inh, PLK1 PBD block)
Cc1cc(OC(C)C(=O)NCc2ccccn2)c2c(C)cc(=O)oc2c1 (stereo not drawn)	JMJD2A Tudor inh inconclusive, PLK1 PBD block 27µM
CN1CCN(Cc2nc3ccccc3c(=O)n2Cc2nc(-c3ccc([N+](=O)[O-])cc3)cs2)CC1	JMJD2A Tudor inh 20µM, G9a inh 22.4µM, HP1b binding inh inconclusive, PLK1 PBD block 29.9µM
COc1ccc(NC(=O)CN2CCN(S(=O)(=O)c3cccs3)CC2)cc1Cl	none

Compound activity deposited in PubChem BioAssay by National Center for Advancing Translational Sciences (NCATS).
